Compound activity (PubChem)
Shiga toxin inh = inhibitors of Shiga toxin in Vero cells; Vero cells, Shiga toxin protein synthesis inhibition reporter; actives 9.2% (n = 290,000); inhibition, % at 38.7 µM; in the data active means inhibition mostly above about 28%, no sharp cut-off; inactive means mostly below about 43%
CHX counter = affects cycloheximide protein synthesis inhibition readout, counter-screen | cell reporter, cycloheximide protein synthesis inhibition counterscreen | max response, % | actives 12% (n = 300,000) | AID 2314; in the data active means max response mostly above about 13%, no sharp cut-off; inactive means mostly below about 14%; further: read at 38.3 µM for the half of the compounds with a filed dose
Pf growth 96h = P. falciparum growth inhibition at 96 hour, primary screen for plastid delayed-death inhibitors | P. falciparum luciferase reporter growth, 96 h | Potency, µM (top dose mostly 28.7 µM), most hits filed as inhibitors | actives 6.9% (n = 320,000) | AID 504834
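Luminescence readout: decreased luciferase signal marks inhibited growth of reporter-expressing P. falciparum in infected red cells (2% hematocrit, 0.05% parasitemia final), exposed to compound two generations (96 h, 37 C, 5% CO2).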
Pf growth 48h = inhibits P. falciparum growth in the first generation, 48 h; P. falciparum luciferase growth in erythrocytes, 48 h; Potency, µM (top dose mostly 28.7 µM), actives largely listed as inhibitors; actives 5.9% (n = 310,000)
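Compounds are pin-transferred into medium, infected erythrocytes (2% hematocrit, 0.1% parasitemia final) are added, and plates sit one parasite generation at 37 C in 5% CO2. Detection reagent is then added and luminescence measured.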
LmPK inhibitor = inhibitors of Leishmania mexicana pyruvate kinase. Q27686. purified LmPK, Kinase-Glo ATP luminescence, 1 h. Potency, µM (titrated, usually from 57.5 µM), hits mostly inhibitors. actives 0.37% (n = 290,000)
Target sequence (Q27686 whole entry, looked up): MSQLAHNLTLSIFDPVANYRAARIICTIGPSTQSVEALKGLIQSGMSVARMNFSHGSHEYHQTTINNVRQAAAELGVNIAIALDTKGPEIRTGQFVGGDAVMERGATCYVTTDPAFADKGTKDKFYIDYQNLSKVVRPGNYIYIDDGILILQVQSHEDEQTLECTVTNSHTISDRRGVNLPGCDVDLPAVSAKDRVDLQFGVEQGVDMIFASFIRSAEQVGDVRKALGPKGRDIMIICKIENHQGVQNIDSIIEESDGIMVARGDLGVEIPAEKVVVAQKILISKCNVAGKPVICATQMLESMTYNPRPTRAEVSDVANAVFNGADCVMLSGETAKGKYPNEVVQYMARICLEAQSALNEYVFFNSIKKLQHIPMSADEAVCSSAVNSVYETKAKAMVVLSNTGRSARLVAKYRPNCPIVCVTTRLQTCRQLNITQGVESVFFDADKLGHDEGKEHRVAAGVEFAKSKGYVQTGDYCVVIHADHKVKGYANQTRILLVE
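0.1 nM LmPK, 0.5 mM PEP, 0.1 mM ADP; 50 mM imidazole pH 7.2, 7 mM MgCl2, 50 mM KCl; 1 h RT. Kinase-Glo luminescence readout, normalized to no-enzyme (full inhibition) and uninhibited wells.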
Large screens that a line does not name were inactive. Most compounds without a hit are left out; they make up all but 22% or so of the library. Unless noted, the call rests on the fitted dose curve; in most records, active means well fitted inhibition curve with a large enough effect; inconclusive means small, poorly fitted or top-dose-only effect, or another doubt; inactive means no such curve, though single readings can be large or run the other way.

COc1ccc(CC(=O)OCC(=O)N2N=C(c3ccccc3)CC2c2ccc(OC)cc2)cc1 (stereo not given)	Pf growth 48h inconclusive
C/C(=C\c1ccccc1)C(=O)NC1CCSC1=O (stereo not given)	CHX counter 18
COc1ccc(S(=O)(=O)N2CC(=O)Nc3ccccc32)cc1C	none
CCOc1ccc(OCCCCOc2ccccc2C(C)=O)cc1	none
COc1ccc(-c2oc(NC(=O)CCl)c(C#N)c2-c2ccc(OC)cc2)cc1	Pf growth 96h 9.3µM (no result: Pf growth 48h)
COc1ccc(-n2cnc3c(sc4nc(N5CCOCC5)c5c(c43)CCCC5)c2=O)cc1	Pf growth 96h 2.9µM
COc1ccc2c(CC(=O)Nc3ncc(C)s3)coc2c1	Shiga toxin inh 86.0, CHX counter 32.9
CC(NC(=O)CN(C)Cc1cccc(Cl)c1)c1ccccc1 (stereo not given)	none
O=S(=O)(O)NC1CCCCC1	Pf growth 48h inconclusive (no result: Shiga toxin inh, CHX counter, LmPK inhibitor)
CCN1C(=O)[C@@H]2[C@H](C1=O)[C@@H]1CC(C(=O)OC)=C[C@@H](C(=O)OC)C3C1=C(C(=O)C3(CC)CC)[C@@H]2C (stereo not given in full)	none (no result: Pf growth 96h, Pf growth 48h, LmPK inhibitor)
O=C(O)c1ccc(N/N=C/c2ccc(-c3ccc(Br)cc3)o2)cc1	Shiga toxin inh 39.3, CHX counter 26.7
CCOc1ccc(-c2cc(NC(=O)c3c(F)cccc3F)c(C(=O)O)s2)cc1	Shiga toxin inh 40, Pf growth 48h inconclusive
CC(C)(C)c1ccc(S(=O)(=O)N2CCN(Cc3cc4c(cc3O)OCO4)CC2)cc1	none (no result: Shiga toxin inh, CHX counter, LmPK inhibitor)
COc1ccc(-n2c(Cc3cccn3C)nnc2SCC(=O)Nc2cccc(NC(C)=O)c2)cc1	none
Cc1cccc(-c2nc3c(c(SCC(=O)N4CCCC4)n2)COC(C)(C)C3)c1	Pf growth 96h inconclusive
O=C(c1ccc(CN2CCc3ccccc3C2)cc1)N1CCN(c2ccccc2)CC1	none
Clc1ccc(Nc2nc(C3CC3)cs2)cc1	Shiga toxin inh 101.9, CHX counter 55.7 (no result: Pf growth 48h)
COc1ccc(C2NCCc3c2[nH]c2ccccc32)cc1CN1CCc2cc(OC)c(OC)cc2C1C (stereo not given)	Pf growth 96h inconclusive, Pf growth 48h 1.65µM
Nc1ccc(Cc2nc3c(ccc4ccccc43)[nH]2)cc1	Shiga toxin inh 97, CHX counter 46
COc1ccc(OC)c(-n2nnnc2SCC(=O)NCc2ccc3c(c2)OCO3)c1	none
COc1ccc(-c2cc(C(=O)NCC(c3ccccc3)N(C)C)c3ccccc3n2)cc1OC (stereo not given)	Pf growth 96h 9.3µM, Pf growth 48h 10µM
CN(C)/C=N/C(=S)Nc1ccccc1F	CHX counter 27.6
Cc1ccsc1/C=N/NC(=O)C(N)=O	CHX counter 35
O=C(Nc1ccc2c(c1)CCC2)c1cnccn1	Shiga toxin inh 109, CHX counter 46, LmPK inhibitor inconclusive
CCCCC(=O)Nc1ccc(C(=O)Nc2nnc(COC)s2)cc1	none (no result: Pf growth 48h)
Cn1c(C2CCCCC2)nc2ccccc21	CHX counter 16.2, Pf growth 96h inconclusive
C=C(C)CN=C1NN=C(c2cc(C)n(-c3ccc(C)cc3)c2C)CS1	Pf growth 96h inconclusive, Pf growth 48h inconclusive
COC(=O)c1cc(CSc2nc3ccccc3c(=O)n2C)oc1C	Pf growth 48h inconclusive
O=C(Nc1cccc(S(=O)(=O)N2CCOCC2)c1)c1ccccn1	Pf growth 96h inconclusive
CCCn1c(C(C)Nc2nc(-c3ccc(Cl)c([N+](=O)[O-])c3)cs2)nc2cc(Cl)c(N3CCCCC3)cc21 (stereo not given)	Pf growth 96h inconclusive, Pf growth 48h inconclusive
CCOc1ccc(NC(=O)CN(C)C(=O)/C=C/c2ccco2)cc1OCC	none (no result: Shiga toxin inh, CHX counter, LmPK inhibitor)
CCOC(=O)C1=C(Nc2cccc(Cl)c2)OCC1=O	Pf growth 96h 9.28µM
CNCCCOc1ccc(C(C)(C)c2ccccc2)cc1	Pf growth 96h 9.28µM (no result: Pf growth 48h)
CCOCCCNC(=O)c1ccc2c(c1)ncn2C1CCCC1	Shiga toxin inh 28.6, CHX counter 23.7
COc1ccc(N2C(=O)N3[C@H](c4ccc(Br)cc4)[C@@H]4C(=O)N(C(C)(C)C)C(=O)[C@@H]4[C@]3(Cc3ccccc3)C2=O)cc1	Pf growth 96h inconclusive
COc1ccc(-c2nnc(-c3ccccc3)o2)cc1OC	Shiga toxin inh 53, CHX counter 51
COC(=O)NCC(c1cccnc1)N1CCOCC1 (stereo not given)	none
Cc1ccc(NC(=O)Cc2noc3ccccc23)nc1	Shiga toxin inh 59.3, CHX counter 23.1
O=C(CCc1ccccc1)NNC(=S)NC(=O)c1ccc(Cl)cc1	none (no result: Pf growth 96h)
O=C(O)c1cc(-c2ccc3c(c2)OCO3)nc2ccc(Cl)cc12	none
O=C(NCCc1ccccc1)c1cnc2sccn2c1=O	Shiga toxin inh 93, CHX counter 43
CCOc1c(OC)ccc2c3c(c(=O)oc12)CCCC3	none (no result: Pf growth 48h)
COc1cc(C(C)=O)ccc1OCc1cc(C(=O)N(C)CCC2CCCCO2)no1 (stereo not given)	Shiga toxin inh 100.6, CHX counter 52.9
CN(C)Cc1ccc(O)c(CCc2ccccc2)n1	Pf growth 48h 5.2µM
O=C(Nc1cccc(S(=O)(=O)N2CCCCCC2)c1)c1ccc2ccccc2n1	CHX counter 22, Pf growth 96h inconclusive, Pf growth 48h inconclusive
O=C(CP(=O)(c1ccccc1)c1ccccc1)Nc1nc2ccccc2s1	Pf growth 96h inconclusive
CCOC(=O)C1=C(COC(=O)/C=C/c2cccc(Cl)c2)NC(=O)NC1C (stereo not given)	none (no result: Shiga toxin inh, CHX counter, LmPK inhibitor)
O=C(NCc1ccccn1)Nc1ccc(Cl)c(Cl)c1	Shiga toxin inh 55, CHX counter 26
CCNc1nc(NCC)n2c(SCC(=O)O)nnc2n1	none (no result: Pf growth 96h)
CCOc1cc2c(cc1OCC)-n1cccc1C(c1ccc(OC(F)F)cc1)NC2 (stereo not given)	Pf growth 48h 13µM
CCOC(=O)c1c(C)nc2sc3c(=O)n(-c4ccc(OC)cc4)cnc3c2c1-c1ccc(OC)cc1	Pf growth 96h 11.7µM, Pf growth 48h inconclusive
O=C(NN1C(=O)C2C3c4ccccc4C(c4ccccc43)C2C1=O)C1CC1 (stereo not given)	none
CCc1ccc(NC(=O)c2sc3nc(C)nc(N4CCN(c5ccccn5)CC4)c3c2C)cc1	none
CCc1cc(-c2n[nH]c(=S)n2-c2cccc(C)c2)cs1	LmPK inhibitor 4.5µM (no result: Pf growth 96h)
Cc1cccc(C)c1OCc1cc(C(=O)NCC2CC2)no1	CHX counter 10.0, Pf growth 96h 14.7µM, Pf growth 48h inconclusive
Cc1n[nH]c(=O)c2c(NC(=O)CSc3nc4ccccc4c(=O)n3CCCO)oc(C)c12	none
Cc1ccc2cc3cc(C(=O)NCCCN4CCCC4=O)oc3nc2c1	Pf growth 96h inconclusive, Pf growth 48h 2.6µM
Cc1ccccc1/C=N/NC(=O)CSc1nc2ccccc2o1	Shiga toxin inh 93.4, CHX counter 24.5
COc1cc(CCC(=O)OCC(=O)N2CCc3ccccc32)cc(OC)c1OC	none
CC(C)c1ccc(NC(=O)CCNS(=O)(=O)c2cc(Br)cnc2N)cc1	none
Cc1ncoc1C(=O)N1CCCC(N2CCN(c3cccc(C(F)(F)F)c3)CC2)C1 (stereo not given)	Pf growth 48h inconclusive
